# Measured values taken from PubChem BioAssay.
# A number with no mark means an inactive call. Activity calls are given as the source filed them.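 Rule for the calls, unless noted: active = mean inhibition above 46.5%, the solvent-only control mean plus 3 SD; inactive = the rest.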
# Tests used:
# [1] = system: transactivating tegument protein VP16 (Human herpesvirus 1); test: compounds suppressing VP16-driven luciferase signal – cell-based, luminescence, single concentration, counter-screen for SRC2 inhibitor project (AID 652007; in the data active = inhibition above about 36%); conditions: cell-based VP16 transactivation luciferase reporter, at 8.9 µM, active compounds read high
# [2] = biological target: Nuclear receptor coactivator 2 (Homo sapiens) (UniProt Q15596); test: inhibition of GAL4-SRC2 driven luciferase expression – cell-based, luminescence, HEK293, triplicate, confirmation (AID 652008); conditions: HEK293 GAL4-SRC2 luciferase reporter, at 8.9 µM, active compounds read high;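 note: 0% = DMSO-treated cells and 100% = Gossypol at 36 µM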
# Sequence of Nuclear receptor coactivator 2 (Homo sapiens) (Q15596 whole entry, looked up, the tested form may be a part): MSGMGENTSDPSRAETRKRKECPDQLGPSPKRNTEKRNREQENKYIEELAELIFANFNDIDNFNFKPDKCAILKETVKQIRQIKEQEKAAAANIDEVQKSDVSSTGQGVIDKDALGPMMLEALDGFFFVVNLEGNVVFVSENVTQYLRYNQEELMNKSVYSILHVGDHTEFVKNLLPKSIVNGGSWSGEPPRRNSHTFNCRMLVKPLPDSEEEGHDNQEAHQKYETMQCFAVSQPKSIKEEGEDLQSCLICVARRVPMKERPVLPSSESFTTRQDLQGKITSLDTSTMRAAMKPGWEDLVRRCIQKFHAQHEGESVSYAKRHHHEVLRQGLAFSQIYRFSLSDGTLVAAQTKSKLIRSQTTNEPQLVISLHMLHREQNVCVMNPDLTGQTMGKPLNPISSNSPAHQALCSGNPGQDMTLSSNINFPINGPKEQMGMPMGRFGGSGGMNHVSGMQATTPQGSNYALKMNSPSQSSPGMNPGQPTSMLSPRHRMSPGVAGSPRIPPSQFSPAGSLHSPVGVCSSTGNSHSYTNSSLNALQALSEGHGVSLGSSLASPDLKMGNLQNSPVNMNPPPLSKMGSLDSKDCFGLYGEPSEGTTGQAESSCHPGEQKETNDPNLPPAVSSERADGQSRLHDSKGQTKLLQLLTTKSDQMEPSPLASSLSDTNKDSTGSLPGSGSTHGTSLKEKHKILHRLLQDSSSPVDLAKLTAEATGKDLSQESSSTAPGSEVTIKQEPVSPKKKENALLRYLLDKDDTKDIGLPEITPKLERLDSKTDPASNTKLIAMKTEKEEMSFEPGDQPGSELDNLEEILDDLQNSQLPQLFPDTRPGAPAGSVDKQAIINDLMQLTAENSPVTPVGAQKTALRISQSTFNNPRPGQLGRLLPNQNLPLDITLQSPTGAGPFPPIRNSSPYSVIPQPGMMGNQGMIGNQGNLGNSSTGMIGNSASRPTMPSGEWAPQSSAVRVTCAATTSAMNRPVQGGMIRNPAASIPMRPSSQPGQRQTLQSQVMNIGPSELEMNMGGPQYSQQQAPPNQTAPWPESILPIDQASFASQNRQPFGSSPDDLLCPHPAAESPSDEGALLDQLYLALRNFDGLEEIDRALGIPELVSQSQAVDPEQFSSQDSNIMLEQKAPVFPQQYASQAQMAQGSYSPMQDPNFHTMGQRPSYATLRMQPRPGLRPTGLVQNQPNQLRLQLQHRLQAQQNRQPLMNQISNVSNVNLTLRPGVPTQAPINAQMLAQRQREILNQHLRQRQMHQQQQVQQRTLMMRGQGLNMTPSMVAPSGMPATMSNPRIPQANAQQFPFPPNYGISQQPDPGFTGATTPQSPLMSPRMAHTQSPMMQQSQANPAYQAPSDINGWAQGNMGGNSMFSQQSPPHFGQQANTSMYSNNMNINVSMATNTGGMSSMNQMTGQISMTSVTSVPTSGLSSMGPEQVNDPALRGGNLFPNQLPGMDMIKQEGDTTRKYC
SMILES,inhibition [1],inhibition [2]
COc1cc(OC)c(C(=O)C=Cc2ccc(OC)c(OC)c2)c(OC)c1,-5.35%,6.31%
O=C(CCCN1C(=O)/C(=C/c2ccccc2Cl)SC1=S)NNC(=O)c1cccnc1,34.3%,29.9%
COc1ccc(-c2nc(-c3ccccc3)no2)c(OC)c1,3.43%,53.8% (active)
CCc1ccc(/C=C2\SC(=S)N(CCCC(=O)NC3=NCCS3)C2=O)cc1,41.6% (active),90.5% (active)
COC(=O)C1=C(C)N(Cc2ccccc2C(F)(F)F)C(=NCc2ccccc2)NC1c1ccc(Cl)cc1 (configuration not stated),2.66%,1.39%
Cc1cccc(N2CC(C(=O)NC3CCCCCC3)CC2=O)c1C (configuration not stated),-3.4%,-3.61%
N#CCCN(C(=O)COC(=O)C1CCN(S(=O)(=O)c2ccccc2C(F)(F)F)CC1)c1ccccc1,0.12%,11.1%
CC(C)[C@H](NC(=O)[C@@H]1Cc2ccccc2CN1)C(=O)Nc1ccc2c(c1)OCCO2,-21%,-29.4%
COC(=O)c1ccc(Sc2nnnn2-c2ccccc2)c([N+](=O)[O-])c1,20.1%,48.2% (active)
CCOc1ccc(C(=O)CCC(=O)Nc2cccc(S(=O)(=O)N3CCCCC3)c2)cc1,4.55%,44.2%
O=C1CSc2ccc(C(=O)Nc3cccc(S(=O)(=O)Nc4ccc(Br)cc4)c3)cc2N1,11.2%,25.2%
